Measurements from the supplement of paper PMC6555819.

How the values were obtained:
Test in all cases: PBM binding z-score (relative to random genomic background probes); higher = stronger binding; sequences stand for … in GC…GCGATTGACAGCGTAGAATGAAGG
[1] = test system: FXR:RXRa (NR concentration 270 nM, RXRa partner concentration 90 nM)
In short: (§1)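 Regression normalization was applied to scanned fluorescence from custom Agilent 4×180K protein-binding microarrays. Before scanning, arrays were incubated 1 h with ligand-free nuclear receptor dimers, and binding was detected with antibodies against each partner (one per run). Binding z-scores use the random background probes as reference.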

[2] = test system: LXRa:RXRa (NR concentration 270 nM, RXRa partner concentration 90 nM)
In short: as §1

[3] = test system: LXRa homodimer (NR concentration 270 nM)
In short: as §1

[4] = test system: LXRb:RXRa (NR concentration 270 nM, RXRa partner concentration 90 nM)
In short: as §1

[5] = test system: LXRb homodimer (NR concentration 270 nM)
In short: as §1

[6] = test system: PPARa:RXRa (NR concentration 270 nM, RXRa partner concentration 90 nM)
In short: as §1

[7] = test system: PPARg:RXRa (NR concentration 180 nM, RXRa partner concentration 90 nM)
In short: as §1

[8] = test system: PPARg:RXRa 270nM:90nM, anti-RXR (NR concentration 270 nM, RXRa partner concentration 90 nM)
In short: as §1

[9] = test system: PPARg:RXRa 30nM:10nM, anti-RXR (NR concentration 30 nM, RXRa partner concentration 10 nM)
In short: as §1

[10] = test system: PPARg:RXRa 90nM:30nM, anti-RXR (NR concentration 90 nM, RXRa partner concentration 30 nM)
In short: as §1

[11] = test system: PPARg:RXRa DBDmut IVT, anti-RXR (DBD mutation: RXRa K156A/R161A, NR concentration 270 nM, RXRa partner concentration 90 nM)
In short: as §1

[12] = test system: PPARg:RXRa IVT, anti-PPARg (NR concentration 270 nM, RXRa partner concentration 90 nM)
In short: as §1

[13] = test system: PPARg DBDmut IVT, anti-PPARg (DBD mutation: PPARg1 K132A/R137A, NR concentration 270 nM)
In short: as §1

[14] = test system: PPARg homodimer (NR concentration 180 nM)
In short: as §1

[15] = test system: PXR:RXRa (NR concentration 270 nM, RXRa partner concentration 90 nM)
In short: as §1

[16] = test system: PXR homodimer (NR concentration 270 nM)
In short: as §1

[17] = test system: RARa:RXR (NR concentration 270 nM, RXRa partner concentration 90 nM)
In short: as §1

[18] = test system: RARa homodimer (NR concentration 270 nM)
In short: as §1

[19] = test system: RARb:RXRa (NR concentration 270 nM, RXRa partner concentration 90 nM)
In short: as §1

Sequence	PBM binding z-score [1]	PBM binding z-score [2]	PBM binding z-score [3]	PBM binding z-score [4]	PBM binding z-score [5]	PBM binding z-score [6]	PBM binding z-score [7]	PBM binding z-score [8]	PBM binding z-score [9]	PBM binding z-score [10]	PBM binding z-score [11]	PBM binding z-score [12]	PBM binding z-score [13]	PBM binding z-score [14]	PBM binding z-score [15]	PBM binding z-score [16]	PBM binding z-score [17]	PBM binding z-score [18]	PBM binding z-score [19]
CGAACTAGGTCACCAGAACAGTGAAGAGGTTGGA	3.61	2.14	-0.204	1.65	-0.116	5.2	8.46	6.91	5.08	6.61	8.55	8.85	1.39	1.64	1.29	-0.143	2.45	0.0997	4.2
CGAACTAGGTCAAAGGACAGTGAAAGGCGACGTA	4.11	2.54	0.0195	1.9	-0.588	5.72	10.1	8.6	8.13	9.66	7.94	8.4	3.54	2.15	1.21	-0.123	2.12	-0.0827	3.99
CGAACTTGGTCACCAGGACAGTGAAGAGGTTGGA	0.102	-0.231	-0.0617	-0.452	-0.791	0.239	0.758	0.47	-0.456	-0.143	1.74	2.17	-0.841	0.157	-0.0595	-0.183	0.344	-0.448	1.38
